Among all 2,300 compounds or so, about 1,500 (65%) were called active. Cut-off read from the data, not from the text of the source: active = inhibition above about 18%; inactive = the rest. The set was probably picked from earlier hits. Only a sample is shown.
Target: Heat shock protein HSP 90-alpha (Homo sapiens) (UniProt P07900)
Test: inhibitors of HSP90 chaperone activity – cell lysate, luminescence, confirmation (AID 1846);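 note: 0% = vehicle wells and 100% = reference inhibitor wells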
Details: rabbit reticulocyte lysate, luciferase refolding luminescence, 3 h; at 5.9 µM; stronger effect = higher value

Q: For `COc1cccc(-c2nc3ccc(N4CCN(C)CC4)cc3[nH]2)c1`, which inhibition is on record?
A: Its inhibition is 69.3% (active).

Q: With `O=c1c2ccccc2nc(/C=C/c2ccco2)n1-c1ccccc1O` as the compound, how does the inhibition read?
A: Its inhibition is 9.67% (inactive).

Source: PubChem BioAssay AID1846 (The Scripps Research Institute Molecular Screening Center, 2009)
